From PubChem
DT40 TDP1 CPT: qHTS for Inhibitors of human tyrosyl-DNA phosphodiesterase 1 (TDP1): qHTS in cells in presence of CPT; chicken DT40 Tdp1-/-;hTDP1 cells + 20 nM CPT, ATP luminescence, 48 h; hit rate 12% among 420,000; AID 686979, 2013; Potency, µM (highest dose often 46.2 µM), hits mostly inhibitors; note: nearly all actives have a fitted effect of over 55% in size
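Cell growth measured by CellTiter-Glo luminescence after a minimum 48 h, 37 C compound exposure with 20 nM CPT in Tdp1-knockout DT40 cells stably expressing hTDP1, seeded 400/well; qHTS titration format.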
TDP1 cell noCPT: qHTS for Inhibitors of human tyrosyl-DNA phosphodiesterase 1 (TDP1): qHTS in cells in absence of CPT; DT40 Tdp1-/- hTDP1 cells, no CPT, ATP luminescence, 48 h; Potency, µM (titrated, usually from 46.2 µM), usual class: inhibitors; hit rate 15% among 420,000; AID 686978, 2013; note: nearly all actives have a fitted effect of over 55% in size
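Compound effects on proliferation are scored in DT40 Tdp1-/-;hTDP1 cells in the absence of CPT. ATP levels (CellTiter-Glo luminescence) are recorded after a ≥48 hr, 37 °C incubation.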
HT1080 IDH1KD tx: qHTS for induction of synthetic lethality in tumor cells producing 2HG: qHTS for the HT-1080-IDH1KD cell line. HT-1080 IDH1 knockdown viability, ATP luminescence, 48 h. Potency, µM (titrated, usually from 46.1 µM), usual class: cytotoxic. hit rate 2% among 360,000
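HT-1080-IDH1KD cells (IDH1 knocked down), 750/well in RPMI with 5% FBS, treated with compound 48 h at 37 degrees C. Viability by CellTiter-Glo luminescence, normalised to DMSO and no-cell wells; concentration-response curves classed.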
KB-3-1 cytotox: qHTS assay for MDR1-selective chemotherapeutics: Primary screen using the parental adenocarcinoma cell KB-3-1. KB-3-1 viability, CellTiter-Glo ATP luminescence, 72 h. Potency, µM (highest dose often 46.1 µM), hits mostly cytotoxic. hit rate 1.4% among 400,000. AID 1347075, 2019; note: nearly all actives have a fitted effect of over 60% in size
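Screening of KB-3-1 cells (DMEM, 10% FBS, phenol-red free) ran from lowest to highest compound concentration; after 72 h at 37 °C viability was read luminescently and curves fitted.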
HT1080-NT tox: qHTS for induction of synthetic lethality in tumor cells producing 2HG: qHTS for the HT-1080-NT fibrosarcoma cell line; HT-1080-NT fibrosarcoma viability, CellTiter-Glo ATP luminescence, 48 h; Potency, µM (top dose mostly 46.1 µM), actives largely listed as cytotoxic; hit rate 1.6% among 360,000;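 note: NT is the 2HG producing partner of a matched IDH1 knockdown line; nearly all actives have a fitted effect of over 55% in size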
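750 cells/well, RPMI + 5% FBS; 2 h settle, compound pin-transfer, 48 h at 37 degrees C. CellTiter-Glo 10 min RT, luminescence. Normalized to DMSO and media-only wells.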
KB-V1 cytotox: qHTS assay for MDR1-selective chemotherapeutics: Primary screen using the drug-selected MDR subline cells KB-V1. KB-V1 MDR cells viability, CellTiter-Glo, 72 h. AID 1347076, 2019. Potency, µM (doses to about 46.1 µM), actives largely listed as cytotoxic. hit rate 3.4% among 400,000; note: nearly all actives have a fitted effect of over 60% in size
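KB-V1, DMEM (no phenol red) + 10% FBS; cpd pin-transferred, titration series; 72 h, 37 degrees C; CellTiter-Glo, luminescence. Data normalized, curve-fit.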
Each line names hits and unclear results; the compound was inactive in the other large screens; ! = not active in a repeat. Only some compounds are listed: those with a hit (about 19% of all), similar ones and a draw of the others. Calls come from the whole dose curve; as a rule, active = well fitted curve in the direction sought with a large enough effect; inconclusive = small, poorly fitted or top-dose-only effect, or another doubt; inactive = no such curve, though single readings can be large; an effect the other way counts as inactive or inconclusive.

COCCn1c(SCC(=O)NNC(=O)Cc2ccccc2)nc2ccccc2c1=O	none
NCCCN(Cc1ccc(Cl)c(Cl)c1)c1ccccn1	DT40 TDP1 CPT 10µM, TDP1 cell noCPT 8.9µM, HT1080 IDH1KD tx 11µM, HT1080-NT tox 13µM (no result: KB-3-1 cytotox, KB-V1 cytotox)
CCCCNC(=O)C(NC(=O)c1cnccn1)C(=O)c1ccccc1 (configuration not stated)	none
Cc1ccc2cc(CN(C(=O)c3ccco3)c3ccccc3)c(=O)[nH]c2c1	DT40 TDP1 CPT inconclusive
CCn1c(N2CCN(S(=O)(=O)CC)CC2)nc2ccccc21	KB-V1 cytotox inconclusive
CCN(C(=O)COC(=O)/C=C/c1cccc(Cl)c1)c1c(N)n(Cc2ccccc2)c(=O)[nH]c1=O	DT40 TDP1 CPT 23.1µM, TDP1 cell noCPT inconclusive
O=C(Cc1ccccc1)Nn1c(-c2ccccc2)nc2ccccc2c1=O	KB-V1 cytotox 18µM
CCOc1ccc(N(CC)S(=O)(=O)N2CCCC(C(=O)NCc3ccccc3Cl)C2)cc1 (configuration not stated)	DT40 TDP1 CPT 20.6µM, TDP1 cell noCPT 20.6µM (no result: HT1080 IDH1KD tx, HT1080-NT tox)
O=C(c1cc(C2CCCCN2S(=O)(=O)c2ccc(F)cc2F)on1)N1CCOCC1 (configuration not stated)	none
CN(C)c1ccc(/C=C/c2ccc3ccccc3n2)cc1	DT40 TDP1 CPT 18µM, TDP1 cell noCPT 12µM, HT1080 IDH1KD tx inconclusive, KB-3-1 cytotox 8.2µM!, HT1080-NT tox inconclusive, KB-V1 cytotox 7.3µM!
COCC#Cc1cnc2c(c1)C(=O)N([C@H](C)CO)C[C@H](C)[C@@H](CN(C)S(=O)(=O)c1ccccc1)O2	none
CCN(CC)c1ccc(/C=N/NC(=O)Cc2cccs2)c(O)c1	DT40 TDP1 CPT 4.61µM, TDP1 cell noCPT 5.17µM, HT1080 IDH1KD tx inconclusive, KB-3-1 cytotox inconclusive, HT1080-NT tox inconclusive, KB-V1 cytotox inconclusive
NC(=O)c1sc2nc(-c3ccccc3)ccc2c1N	KB-3-1 cytotox inconclusive, KB-V1 cytotox 5.8µM
COc1ccc(OCCC(=O)OCC(=O)NCc2ccco2)cc1	DT40 TDP1 CPT 20.6µM, TDP1 cell noCPT inconclusive
CCOC(=O)c1cccnc1SCC(=O)NCc1ccccc1	none
COc1ccc(C(O)(CCC(C)C)C(CN2CCOCC2)c2ccc(Cl)cc2)cc1 (configuration not stated)	DT40 TDP1 CPT inconclusive, TDP1 cell noCPT 14.6µM, HT1080 IDH1KD tx inconclusive, KB-3-1 cytotox inconclusive, HT1080-NT tox inconclusive, KB-V1 cytotox 25.9µM
CCN(CC)C(=S)SSC(=S)N(CC)CC	DT40 TDP1 CPT 0.0206µM, TDP1 cell noCPT 0.146µM, HT1080 IDH1KD tx 0.0052µM!, HT1080-NT tox inconclusive
Cc1ccc2nc(SCC(=O)N3c4ccccc4CC3C)c(C)cc2c1 (configuration not stated)	DT40 TDP1 CPT 23µM, TDP1 cell noCPT 15µM
CCn1c2ccccc2c2cc(CN3CCN(Cc4ccc(OC)c(OC)c4)CC3)ccc21	DT40 TDP1 CPT 18.4µM, TDP1 cell noCPT 23.1µM (no result: HT1080 IDH1KD tx, KB-3-1 cytotox, HT1080-NT tox, KB-V1 cytotox)
COc1ccc(Cl)cc1C(=O)Nc1nc(C)cc(C)n1	none
O=C1[C@@H]2Cc3c([nH]c4ccccc34)C(c3cccc(Br)c3)N2C(=O)CN1C1CCN(Cc2ccccc2)CC1 (some centres not stated)	DT40 TDP1 CPT inconclusive, TDP1 cell noCPT 20.6µM, HT1080 IDH1KD tx 23.1µM, KB-3-1 cytotox inconclusive, HT1080-NT tox inconclusive
COCCOc1cc(NC(=O)c2cccc(OC)c2)c(Cl)cc1Cl	TDP1 cell noCPT inconclusive, KB-V1 cytotox inconclusive
NCCN(Cc1ccc(Cl)c(Cl)c1)c1ccc(Br)cn1	DT40 TDP1 CPT 4µM, TDP1 cell noCPT 4µM, HT1080 IDH1KD tx 10µM, HT1080-NT tox 11µM (no result: KB-3-1 cytotox, KB-V1 cytotox)
CCOC(=O)C1CCN(C(c2ccccc2OC)c2c(O)cc(C)n(CCOC)c2=O)CC1 (configuration not stated)	none (no result: HT1080 IDH1KD tx, HT1080-NT tox)
COc1ccc(N2CCN(C(=O)Cn3nc(Cc4cccnc4)c4ccccc4c3=O)CC2)cc1	TDP1 cell noCPT inconclusive (no result: HT1080 IDH1KD tx, KB-3-1 cytotox, HT1080-NT tox, KB-V1 cytotox)
COc1ccccc1CCN1COc2c(cc3c(C)c(C)c(=O)oc3c2C)C1	DT40 TDP1 CPT inconclusive, TDP1 cell noCPT inconclusive (no result: HT1080 IDH1KD tx, HT1080-NT tox)
C/C(=N/NC(=S)Nc1cccc(C)c1)c1cccc([N+](=O)[O-])c1	DT40 TDP1 CPT 12µM, TDP1 cell noCPT 13µM, KB-V1 cytotox inconclusive
O=C1[C@H]2C(c3ccccc3)=NN(c3ccccc3)[C@H]2C(=O)N1c1ccccc1	KB-3-1 cytotox inconclusive
Cc1cc(/C=C/c2ccccc2)nc2ccccc12	DT40 TDP1 CPT inconclusive, TDP1 cell noCPT 10µM, KB-V1 cytotox inconclusive (no result: HT1080 IDH1KD tx, HT1080-NT tox)
CC(O)[C@H]1CC[C@H]2[C@@H]3CC[C@@H]4C[C@@H](O)CC[C@]4(C)[C@H]3CC[C@]12C (some centres not stated)	none (no result: HT1080 IDH1KD tx, KB-3-1 cytotox, HT1080-NT tox, KB-V1 cytotox)
CCC1CCCCN1C(=O)CSc1nc(-c2ccc(OC)cc2)cc(C(F)(F)F)n1 (configuration not stated)	DT40 TDP1 CPT 23µM, TDP1 cell noCPT 9.2µM (no result: HT1080 IDH1KD tx, HT1080-NT tox)
COc1cc(NC(=O)c2cnc(N)s2)cc(C(=O)Nc2cccc(C(F)(F)F)c2)c1	DT40 TDP1 CPT inconclusive, TDP1 cell noCPT 18.4µM
COc1ccc(CC(=O)OCC(=O)c2ccc(OC)c(OC)c2)cc1	none
CCOC(=O)N1CCN(C(=O)CSc2nnc(-c3ccccc3OC)o2)CC1	none
O=C1[C@@H]2[C@@H](CN3CN(c4ccccc4)N=C(c4ccccc4)[C@@]23c2ccccc2)C(=O)N1c1ccccc1	DT40 TDP1 CPT 5.8µM, TDP1 cell noCPT 13µM
CN(Cc1ccccc1)C(=O)c1ccc(NC(=O)Cc2ccc(NC(=O)C3CCCN(C(=O)C4CCC4)C3)cc2)cc1 (configuration not stated)	TDP1 cell noCPT inconclusive
CCN(CC)C(=O)Cn1c(=O)cc(C)c2c(C)nn(-c3ccc(C)cc3)c21	none (no result: HT1080 IDH1KD tx, HT1080-NT tox)
CC(C)(C)CC(C)(C)NC(=S)NC1CCN(Cc2ccccc2)CC1	DT40 TDP1 CPT 5.2µM, TDP1 cell noCPT 4.6µM, KB-3-1 cytotox inconclusive, KB-V1 cytotox 5.2µM
Cc1ccc(-n2ncc(C(=O)N3CCN(c4cccc(C)c4)C(C)C3)c2C2CCN(C(=O)OC(C)(C)C)CC2)cc1 (configuration not stated)	DT40 TDP1 CPT 15µM, TDP1 cell noCPT 23µM (no result: HT1080 IDH1KD tx, HT1080-NT tox)
